Several values for one entry are separate records, joined by “and”; a condition that tells them apart may be missing. Equal entries are not always repeated. Where a structure was tested more than once in an assay, its records may differ in their call. Activity calls are given as the source filed them. The calls were made as follows: active = hit-call score of the fitted dose curve at least 0.9, where 1 is the maximum; inactive = score below 0.9.

Assay [1] in a line: BSK_hDFCGF_SRB: Viability Assessment in the BioMAP Diversity Plus: hDFCGF Assay (AID 2283061).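 Also: cells exposed to compound for 24 h before the read.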 The note with it: primary human foreskin fibroblasts. The method in brief:
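SRB-based viability read on primary human skin fibroblasts at 24 h: TCA fixation, 0.1% dye, 560 nm. Gain or loss of signal is fitted against the DMSO negative control.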

Read-out in assay [2]: TIMP metallopeptidase inhibitor 1 (TIMP1), TIMP1 (gene 7076)
Kind of assay: BSK_hDFCGF_TIMP1: BioMAP Diversity Plus: hDFCGF Assay for TIMP metallopeptidase inhibitor 1 (TIMP1) Biomarker Activity (AID 2283062). The settings on record: primary human foreskin fibroblasts; actives raise or lower the signal. The method in brief:
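Bidirectional curve fitting against DMSO baseline yielded this endpoint, based on ELISA detection of TIMP-1 in primary human foreskin fibroblasts exposed to compound for 24 h.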

Read-out in assay [3]: Monokine induced gamma interferon (MIG), CXCL9 (gene 4283)
Kind of assay: BSK_hDFCGF_MIG: BioMAP Diversity Plus: hDFCGF Assay for Monokine induced gamma interferon (MIG) Biomarker Activity (AID 2283063). The settings on record: primary human foreskin fibroblasts; actives raise or lower the signal. The procedure, abridged: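 Endpoint derived by bidirectional fitting relative to DMSO; MIG quantified via ELISA in primary human foreskin fibroblasts harvested 24 h after dosing.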

Read-out in assay [4]: Matrix Metallopeptidase 1 (MMP1), MMP1 (gene 4312)
The assay is described as follows: BSK_hDFCGF_MMP1: BioMAP Diversity Plus: hDFCGF Assay for Matrix Metallopeptidase 1 (MMP1) Biomarker Activity (AID 2283064). The settings on record: primary human foreskin fibroblasts; actives raise or lower the signal. The procedure, abridged:
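Primary human foreskin fibroblasts in the hDFCGF system were dosed with test chemical, and MMP1 was measured by ELISA 24 h later. Values come from bidirectional curve fitting against the DMSO baseline.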

Read-out in assay [5]: Vascular cell adhesion molecule 1 (VCAM1), VCAM1 (gene 7412)
The assay is described as follows: BSK_hDFCGF_VCAM1: BioMAP Diversity Plus: hDFCGF Assay for Vascular cell adhesion molecule 1 (VCAM1) Biomarker Activity (AID 2283065).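 As to AC50: VCAM-1 protein level quantified by ELISA after 24 h chemical exposure.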 The note with it: primary human foreskin fibroblasts; actives raise or lower the signal. The method in brief: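 Measured after 24 h chemical treatment of primary human skin fibroblasts, VCAM-1 was detected by ELISA and concentration-response analysed in both directions versus DMSO vehicle.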

Read-out in assay [6]: Plasminogen activator inhibitor-1 (PAI1), SERPINE1 (gene 5054)
The assay is described as follows: BSK_hDFCGF_PAI1: BioMAP Diversity Plus: hDFCGF Assay for Plasminogen activator inhibitor-1 (PAI1) Biomarker Activity (AID 2283066). The note with it: primary human foreskin fibroblasts; actives raise or lower the signal. The method in brief: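 Human foreskin fibroblast primary cells, 24 h chemical exposure; PAI-1 measured by ELISA. Bidirectional fitting relative to DMSO; parallel cultures stained with SRB for total protein to flag overt cytotoxicity.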

Read-out in assay [7]: Intercellular Adhesion Molecule 1 (ICAM1), ICAM1 (gene 3383)
Kind of assay: BSK_KF3CT_ICAM1: BioMAP Diversity Plus: KF3CT Assay for Intercellular Adhesion Molecule 1 (ICAM1) Biomarker Activity (AID 2283067). The settings on record: primary human keratinocytes with fibroblasts; actives raise or lower the signal. The method in brief:
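Bidirectional curve fitting against a DMSO baseline was applied to ICAM-1 ELISA signal from primary human skin co-cultures harvested 24 h after treatment, with SRB staining of parallel wells for overt cytotoxicity.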

Read-out in assay [8]: Interferon-gamma inducible Protein 10 (IP10), CXCL10 (gene 3627)
The assay is described as follows: BSK_KF3CT_IP10: BioMAP Diversity Plus: KF3CT Assay for Interferon-gamma inducible Protein 10 (IP10) Biomarker Activity (AID 2283068). The settings on record: primary human keratinocytes with fibroblasts; actives raise or lower the signal. The procedure, abridged: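 Human keratinocyte plus foreskin fibroblast primary co-culture exposed to test chemical for 24 h; IP-10 measured by ELISA. Concentration-response fitted bidirectionally against DMSO control as baseline.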

Assay [9] is described as follows: BSK_KF3CT_SRB: Viability Assessment in the BioMAP Diversity Plus: KF3CT Assay (AID 2283069).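 Also: total protein by sulforhodamine B staining as a cytotoxicity measure; read 24 h after compound addition.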 The settings on record: primary human keratinocytes with fibroblasts. The method in brief:
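Human primary keratinocyte plus foreskin fibroblast co-culture exposed to chemicals for 24 h. Total protein measured by 0.1% sulforhodamine B staining after 10% TCA fixation, read at 560 nm; bidirectional fitting versus DMSO baseline.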

Read-out in assay [10]: Interleukin-1 alpha (IL1a), IL1A (gene 3552)
The assay is described as follows: BSK_KF3CT_IL1a: BioMAP Diversity Plus: KF3CT Assay for Interleukin-1 alpha (IL1a) Biomarker Activity (AID 2283070). The note with it: primary human keratinocytes with fibroblasts; actives raise or lower the signal. The procedure, abridged: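 Human keratinocyte plus foreskin fibroblast primary co-culture, sampled 24 h after chemical dosing. IL-1a measured by ELISA; responses fitted bidirectionally against DMSO baseline (negative control), so gain or loss of signal both count.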

Read-out in assay [11]: TIMP metallopeptidase inhibitor 2 (TIMP2), TIMP2 (gene 7077)
The assay is described as follows: BSK_KF3CT_TIMP2: BioMAP Diversity Plus: KF3CT Assay for TIMP metallopeptidase inhibitor 2 (TIMP2) Biomarker Activity (AID 2283071). The note with it: primary human keratinocytes with fibroblasts; actives raise or lower the signal. The procedure, abridged: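 Co-culture of human primary keratinocytes and foreskin fibroblasts, measured 24 h after chemical dosing. TIMP-2 quantified by ELISA and fitted in both directions relative to DMSO. Cytotoxicity checked in parallel cultures by SRB total-protein staining.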

Read-out in assay [12]: Transforming growth factor beta 1 (TGFb1), TGFB1 (gene 7040)
Kind of assay: BSK_KF3CT_TGFb1: BioMAP Diversity Plus: KF3CT Assay for Transforming growth factor beta 1 (TGFb1) Biomarker Activity (AID 2283072). The settings on record: primary human keratinocytes with fibroblasts; actives raise or lower the signal. The procedure, abridged:
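Human keratinocyte/foreskin fibroblast co-culture; TGF-b1 measured by ELISA 24 h after dosing, fitted bidirectionally versus DMSO. Cytotoxicity checked in parallel cultures by total protein (SRB staining, 560 nm).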

Read-out in assay [13]: C-C motif chemokine 2 (Homo sapiens) (UniProt P13500)
Kind of assay: BSK_KF3CT_MCP1: BioMAP Diversity Plus: KF3CT Assay for Monocyte Chemoattractant Protein 1 (MCP1/CCL2) Biomarker Activity (AID 2283073). The settings on record: primary human keratinocytes with fibroblasts; actives raise or lower the signal. The method in brief:
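Biomarker MCP-1 is measured by ELISA in primary human keratinocytes co-cultured with foreskin fibroblasts, 24 h after chemical treatment; DMSO serves as the negative control and activity baseline.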

Read-out in assay [14]: Matrix Metallopeptidase 9 (MMP9), MMP9 (gene 4318)
The assay is described as follows: BSK_KF3CT_MMP9: BioMAP Diversity Plus: KF3CT Assay for Matrix Metallopeptidase 9 (MMP9) Biomarker Activity (AID 2283074).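 As to AC50: MMP9 protein level quantified by ELISA in the co-culture.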 The note with it: primary human keratinocytes with fibroblasts; actives raise or lower the signal. The method in brief:
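Keratinocyte plus foreskin fibroblast human primary skin co-culture was dosed with chemical and MMP-9 was quantified by ELISA 24 h later. Bidirectional curve fitting used DMSO as negative control and activity baseline.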

Read-out in assay [15]: urokinase plasminogen activator (uPA), PLAU (gene 5328)
Kind of assay: BSK_KF3CT_uPA: BioMAP Diversity Plus: KF3CT Assay for urokinase plasminogen activator (uPA) Biomarker Activity (AID 2283075). The note with it: primary human keratinocytes with fibroblasts; actives raise or lower the signal. The procedure, abridged:
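Human keratinocyte plus foreskin fibroblast primary co-culture exposed to chemical for 24 h. uPA levels were quantified by ELISA, and activity was fitted bidirectionally against a DMSO negative-control baseline.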

Read-out in assay [16]: CD40, CD40 (gene 958)
The assay is described as follows: BSK_LPS_CD40: BioMAP Diversity Plus: LPS Assay for CD40 Biomarker Activity (AID 2283076). The settings on record: primary human HUVEC with PBMC; actives raise or lower the signal. The procedure, abridged: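 Using a multiplexed primary human co-culture (umbilical vein endothelium plus PBMC), CD40 was read by ELISA 24 h after dosing, with cytotoxicity tracked by sulforhodamine B staining of parallel cultures and activity fitted bidirectionally versus DMSO.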

Read-out in assay [17]: E-selectin (Homo sapiens) (UniProt P16581)
Kind of assay: BSK_LPS_Eselectin: BioMAP Diversity Plus: LPS Assay for Eselectin Biomarker Activity (AID 2283077). The settings on record: primary human HUVEC with PBMC; actives raise or lower the signal. The procedure, abridged: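 Dose chemical onto LPS-driven HUVEC/PBMC co-culture; after 24 h, run ELISA for E-selectin; fit up- and down-going responses relative to DMSO control.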

Read-out in assay [18]: Interleukin-8 (IL8), CXCL8 (gene 3576)
The assay is described as follows: BSK_LPS_IL8: BioMAP Diversity Plus: LPS Assay for Interleukin-8 (IL8) Biomarker Activity (AID 2283078). The note with it: primary human HUVEC with PBMC; actives raise or lower the signal. The method in brief: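 In this LPS system, chemical-treated human umbilical vein endothelium/PBMC co-cultures were harvested at 24 h for IL-8 ELISA.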

The nature of assay [19]: BSK_LPS_SRB: Viability Assessment in the BioMAP Diversity Plus: LPS Assay (AID 2283079).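 Also: total protein by sulforhodamine B absorbance as a cytotoxicity measure; measured one day after compound addition.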 The note with it: primary human HUVEC with PBMC. The procedure, abridged:
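Cytotoxicity endpoint in human endothelial–PBMC co-culture: 24 h exposure, then SRB (0.1%) staining, 560 nm read.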

Read-out in assay [20]: Interleukin-1 alpha (IL1a), IL1A (gene 3552)
Kind of assay: BSK_LPS_IL1a: BioMAP Diversity Plus: LPS Assay for Interleukin-1 alpha (IL1a) Biomarker Activity (AID 2283080). The note with it: primary human HUVEC with PBMC; actives raise or lower the signal. The procedure, abridged:
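Primary human HUVEC and PBMC co-culture stimulated with LPS is dosed and harvested at 24 h. Both increases and decreases in ELISA-measured IL-1a are scored relative to DMSO.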

Chain of E-selectin (Homo sapiens) (P16581 whole entry, looked up): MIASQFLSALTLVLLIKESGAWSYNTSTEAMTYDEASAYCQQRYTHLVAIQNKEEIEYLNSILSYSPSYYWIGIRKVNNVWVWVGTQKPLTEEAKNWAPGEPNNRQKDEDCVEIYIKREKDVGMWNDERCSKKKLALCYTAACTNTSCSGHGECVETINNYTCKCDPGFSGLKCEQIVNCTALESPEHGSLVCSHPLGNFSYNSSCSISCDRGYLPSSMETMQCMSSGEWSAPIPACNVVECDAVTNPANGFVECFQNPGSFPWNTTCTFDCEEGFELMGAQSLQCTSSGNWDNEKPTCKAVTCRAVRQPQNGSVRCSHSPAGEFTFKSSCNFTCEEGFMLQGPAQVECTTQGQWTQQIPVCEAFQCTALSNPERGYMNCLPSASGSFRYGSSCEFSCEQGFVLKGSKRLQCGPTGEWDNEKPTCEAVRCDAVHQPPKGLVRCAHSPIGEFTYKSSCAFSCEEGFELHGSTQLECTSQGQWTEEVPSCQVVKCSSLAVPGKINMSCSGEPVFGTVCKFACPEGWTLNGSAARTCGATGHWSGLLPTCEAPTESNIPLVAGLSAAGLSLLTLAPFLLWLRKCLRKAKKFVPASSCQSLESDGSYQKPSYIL

Usually AC50 stands for the concentration at which the activity in the assay is half-maximal. For `O=C(O)C[C@H](O)C[C@H](O)/C=C/c1c(C2CC2)nc2ccccc2c1-c1ccc(F)cc1`, the outcome in [1], in assay [2], in assay [3], in assay [4], in [5] and in assay [7] was inactive. The result in [8], in assay [9], in assay [10], in assay [11], in assay [12] and in assay [13] was inactive. Also, the result in assay [14], in assay [15] and in assay [16] was inactive. In addition, the half-maximal activity concentration (AC50) is 2960 nM (active) in [6], 82.2 nM (active) in [17], 992 nM (active) in [18] and 256 nM (active) in assay [19].

Consider `O=C(O)c1cn(-c2ccc(F)cc2)c2cc(N3CCNCC3)c(F)cc2c1=O`, for which the result in assay [1], in assay [2], in assay [3], in assay [4], in assay [5] and in assay [6] was inactive. Also, the result in assay [7], in [8], in [9], in assay [10], in assay [11] and in assay [12] was inactive. Also, the result in assay [13], in [14], in [15], in assay [16], in assay [17] and in [18] was inactive. Also, the outcome in [19] and in assay [20] was inactive.

For the compound `Nc1cc([N+](=O)[O-])ccc1O`, the AC50 in assay [1] was 1.16 µM (active) and 826 nM (active); in [3], 1880 nM (active). The result in [2], in assay [3], in [4], in assay [5], in [6] and in assay [7] was inactive. The outcome in assay [8], in assay [9], in [10], in [11], in assay [13] and in [14] was inactive. Moreover, the outcome in assay [15], in assay [16], in assay [17], in [18], in [19] and in assay [20] was inactive.

As to `C#C[C@]1(O)CC[C@H]2[C@@H]3CCC4=Cc5oncc5C[C@]4(C)[C@H]3CC[C@@]21C`, the result in assay [1], in assay [2], in [3], in assay [4], in assay [6] and in assay [7] was inactive. Also, the result in assay [8], in assay [9], in [10], in assay [12], in assay [13] and in [15] was inactive. For the same compound, the result in assay [16], in assay [17], in [18] and in [20] was inactive. For the same compound, the AC50 in assay [5] was 20000 nM (active); in [11], 3280 nM (active); in [14], 3970 nM (active); in assay [19], 6650 nM (active).

Values taken from PubChem BioAssay (EPA / NIEHS).
